PubChem BioAssay AID1159580 (chemical genetic matrix, 2015)
The campaign covered roughly 5,500 compounds. About 2,000 (36%) were called active. Another 18% or so got no clear call; they are omitted. Rule as the data show it: active = normalized growth mostly below about 0.91 (no sharp cut-off); inconclusive = no clear call, values can overlap the other calls; inactive = mostly above about 0.92. This is one part of the list.

Experiment: chemical genetic growth profiling, strain panel (AID 1159580);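 also: tested at 20 µM; growth read once vehicle control cultures reached saturation at 30 °C; 1 = growth at the plate median or of vehicle wells; lower values mean less growth of the strain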
Conditions: growth OD

Measured: normalized growth

CC1=C(/C=C/C(C)=C/C=C/C(C)=C/C=C/C=C(C)/C=C/C=C(C)/C=C/C23OC2(C)CC(O)CC3(C)C)C(C)(C)CC(O)C1 (configuration not stated)
inactive: S. cerevisiae deletion strains, locus YBR021W, strain FUR4, active compounds read low 1 | S. cerevisiae deletion strains, locus YBR229C, strain ROT2, active compounds read low 1.01 | S. cerevisiae deletion strains, locus YCL029C, strain bik1, active compounds read low 1.02 | S. cerevisiae deletion strains, locus YDL035C, strain GPR1, active compounds read low 1.01 | S. cerevisiae deletion strains, locus YDL074C, strain BRE1, active compounds read low 1.03 | S. cerevisiae deletion strains, locus YDL101C, strain DUN1, active compounds read low 1.01 | S. cerevisiae deletion strains, locus YDL185W, strain tfp1, active compounds read low 1 | S. cerevisiae deletion strains, locus YDL192W, strain arf1, active compounds read low 1 | S. cerevisiae deletion strains, locus YDR101C, strain arx1, active compounds read low 1.01 | S. cerevisiae deletion strains, locus YDR162C, strain NBP2, active compounds read low 0.997 | S. cerevisiae deletion strains, locus YDR318W, strain mcm21, active compounds read low 1.01 | S. cerevisiae deletion strains, locus YDR388W, active compounds read low 1.01 | S. cerevisiae deletion strains, locus YDR502C, strain sam2, active compounds read low 1.02 | S. cerevisiae deletion strains, locus YEL061C, strain CIN8, active compounds read low 1.01 | S. cerevisiae deletion strains, locus YER110C, active compounds read low 1.02 | S. cerevisiae deletion strains, locus YER155C, strain BEM2, active compounds read low 1.01 | S. cerevisiae deletion strains, locus YER167W, strain BCK2, active compounds read low 1.02 | S. cerevisiae deletion strains, locus YGL078C, strain dbp3, active compounds read low 0.995 | S. cerevisiae deletion strains, locus YGL086W, strain mad1, active compounds read low 1.05 | S. cerevisiae deletion strains, locus YGL248W, strain PDE1, active compounds read low 1 | S. cerevisiae deletion strains, locus YGR135W, strain pre9, active compounds read low 0.982 | S. cerevisiae deletion strains, locus YGR252W, strain gcn5, active compounds read low 0.987 | S. cerevisiae deletion strains, locus YHR030C, strain SLT2, active compounds read low 1.01 | S. cerevisiae deletion strains, locus YHR079C, strain IRE1 (second series), active compounds read low 1 | S. cerevisiae deletion strains, locus YHR094C, strain hxt1, active compounds read low 1.01 | S. cerevisiae deletion strains, locus YHR129C, strain ARP1, active compounds read low 1.02 | S. cerevisiae deletion strains, locus YHR200W, strain rpn10, active compounds read low 1.01 | S. cerevisiae deletion strains, locus YIL066C, strain RNR3, active compounds read low 1.01 | S. cerevisiae deletion strains, locus YIL073C, strain SPO22, active compounds read low 1.1 | S. cerevisiae deletion strains, locus YIL125W, strain kgd1, active compounds read low 1.01 | S. cerevisiae deletion strains, locus YIR030C, strain dcg1, active compounds read low 1.01 | S. cerevisiae deletion strains, locus YJL095W, strain BCK1, active compounds read low 0.998 | S. cerevisiae deletion strains, locus YJL134W, strain LCB3, active compounds read low 1.01 | S. cerevisiae deletion strains, locus YJL168C, strain set2, active compounds read low 1.01 | S. cerevisiae deletion strains, locus YJL187C, strain SWE1 (second series), active compounds read low 1 | S. cerevisiae deletion strains, locus YJR043C, strain POL32, active compounds read low 0.999 | S. cerevisiae deletion strains, locus YKL009W, strain mrt4, active compounds read low 1.03 | S. cerevisiae deletion strains, locus YKL068W, active compounds read low 1 | S. cerevisiae deletion strains, locus YKL085W, strain MDH1 (second series), active compounds read low 1.01 | S. cerevisiae deletion strains, locus YKL085W, strain MDH1, active compounds read low 1.01 | S. cerevisiae deletion strains, locus YKL190W, strain CNB1, active compounds read low 1.01 | S. cerevisiae deletion strains, locus YKR001C, strain vps1, active compounds read low 1.04 | S. cerevisiae deletion strains, locus YLR039C, strain RIC1, active compounds read low 1.01 | S. cerevisiae deletion strains, locus YLR058C, strain SHM2, active compounds read low 1.01 | S. cerevisiae deletion strains, locus YLR102C, strain apc9, active compounds read low 1.02 | S. cerevisiae deletion strains, locus YLR262C, strain YPT6, active compounds read low 0.973 | S. cerevisiae deletion strains, locus YLR268W, strain sec22, active compounds read low 1.02 | S. cerevisiae deletion strains, locus YLR330W, strain CHS5, active compounds read low 1.02 | S. cerevisiae deletion strains, locus YLR342W, strain FKS1 (second series), active compounds read low 1.06 | S. cerevisiae deletion strains, locus YLR371W, strain rom2, active compounds read low 1.01 | S. cerevisiae deletion strains, locus YLR418C, strain cdc73, active compounds read low 1 | S. cerevisiae deletion strains, locus YML016C, strain PPZ1, active compounds read low 1.01 | S. cerevisiae deletion strains, locus YML032C, strain rad52, active compounds read low 1 | S. cerevisiae deletion strains, locus YML124C, strain tub3, active compounds read low 1 | S. cerevisiae deletion strains, locus YMR078C, strain ctf18, active compounds read low 1.02 | S. cerevisiae deletion strains, locus YMR223W, strain ubp8, active compounds read low 1.01 | S. cerevisiae deletion strains, locus YMR263W, strain SAP30, active compounds read low 1.01 | S. cerevisiae deletion strains, locus YMR307W, strain GAS1, active compounds read low 1.02 | S. cerevisiae deletion strains, locus YNL067W, strain RPL9B, active compounds read low 1 | S. cerevisiae deletion strains, locus YNL153C, strain GIM3, active compounds read low 0.994 | S. cerevisiae deletion strains, locus YNL233W, strain BNI4, active compounds read low 1.02 | S. cerevisiae deletion strains, locus YNL250W, strain rad50, active compounds read low 1.01 | S. cerevisiae deletion strains, locus YNL271C, strain bni1, active compounds read low 1 | S. cerevisiae deletion strains, locus YNL298W, strain CLA4, active compounds read low 0.991 | S. cerevisiae deletion strains, locus YNL307C, strain MCK1, active compounds read low 1.01 | S. cerevisiae deletion strains, locus YNL322C, strain KRE1, active compounds read low 1.01 | S. cerevisiae deletion strains, locus YNR052C, strain pop2, active compounds read low 1 | S. cerevisiae deletion strains, locus YOL006C, strain TOP1, active compounds read low 1.11 | S. cerevisiae deletion strains, locus YOL012C, strain htz1 0.925 | S. cerevisiae deletion strains, locus YOL147C, strain pex11, active compounds read low 1.01 | S. cerevisiae deletion strains, locus YOR061W, strain CKA2, active compounds read low 1.02 | S. cerevisiae deletion strains, locus YOR069W, strain VPS5, active compounds read low 1.02 | S. cerevisiae deletion strains, locus YOR136W, strain idh2, active compounds read low 1 | S. cerevisiae deletion strains, locus YOR144C, strain elg1, active compounds read low 0.998 | S. cerevisiae deletion strains, locus YOR184W, strain ser1, active compounds read low 1.03 | S. cerevisiae deletion strains, locus YOR316C, strain cot1, active compounds read low 1.03 | S. cerevisiae deletion strains, locus YPR119W, strain clb2, active compounds read low 0.994 | S. cerevisiae deletion strains, locus YPR141C, strain kar3, active compounds read low 1.01 | S. cerevisiae deletion strains, locus YPR163C, strain tif3, active compounds read low 1.01 | S. cerevisiae deletion strains, locus YPR167C, strain met16, active compounds read low 1.01 | S. cerevisiae deletion strains, strain wtn01, active compounds read low 1.02 | S. cerevisiae strains, strain wild type, active compounds read low 1.01
